# Screening results (PubChem BioAssay)
# PfHsp40 rescue – compounds rescuing yeast from Plasmodium falciparum HSP40 toxicity. 340,000 compounds, 0.68% hits. S. cerevisiae expressing PfHsp40, growth rescue, ATP luminescence. growth rescue, % at 12.5 µM. AID 504582; in the data active = growth rescue above about 28%, passing the limit was not always enough; inconclusive = no clear call, values can overlap the other calls;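 also: yeast W303a lacking pdr1 and pdr3 grown in galactose medium; growth measured after three days at 30 °C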
# Yp Topo-I inh – inhibitors of Yersinia pestis topoisomerase I | 360,000 compounds, 0.064% hits | Y. pestis Topo-I cleavage product accumulation, plate reader | activity, % at 10 µM | AID 504884; in the data active = activity above about 50%, passing the limit was not always enough; inconclusive = no clear call, values can overlap the other calls
# PriA SSB inh – inhibitors of Klebsiella pneumoniae PriA binding to SSB C-terminal tail | AlphaScreen SSBct-PriA binding, biotinylated peptide | inhibition, % at 33 µM | 430,000 compounds, 0.6% hits | AID 1272365; in the data active = inhibition mostly above about 37%, no sharp cut-off; inactive = mostly below about 20%;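 also: plate controls were negative control peptide for no effect and reference peptide for full effect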
# PrP 5UTR inh – inhibition of PrP 5' UTR reporter expression; cell-based PrP 5' UTR mRNA reporter, plate reader; 340,000 compounds, 0.35% hits; inhibition, % (no concentration beside the values); in the data active = inhibition above about 52%; also: 0 = median of the neutral control wells
# PrPC TRFRET – inhibitors of human cell surface prion protein PrPC. P04156. TR-FRET read-out. inhibition, % at 13.8 µM. 370,000 compounds, 0.43% hits. AID 720596; in the data active = inhibition above about 24%; also: 0% = median of the test wells and 100% = reference compound wells
# BJeLR viability – kills HRASV12-expressing BJeLR cells; BJeLR (HRASV12) viability, CellTiter-Glo ATP luminescence, 48 h; inhibition, % (no concentration beside the values); 300,000 compounds, 0.17% hits; in the data active = inhibition above about 50%; inconclusive = no clear call, values can overlap the other calls
# PrP UTR cherry – prion 5' UTR mRNA inhibition, cherry-pick retest | shares compounds with PrP 5UTR inh | cell-based prion protein 5' UTR reporter, plate reader | inhibition, % at 2.5 µM | 1,100 compounds, 48% hits | AID 504592; in the data active = inhibition above about 54%; inconclusive = no clear call, values can overlap the other calls
# * = called active by the depositor; i = inactive; ? = inconclusive; / = not tested or not shown; ! = a repeat was not active. Most compounds without a hit are left out; they make up all but 1.7% or so of the library.
SMILES,PfHsp40 rescue,Yp Topo-I inh,PriA SSB inh,PrP 5UTR inh,PrPC TRFRET,BJeLR viability,PrP UTR cherry
COc1ccc(/C=N/NC(=O)c2[nH]c3ccc(Br)cc3c2-c2ccccc2)cc1,0,14,i,68*,7,55*,81*
O=C(NCc1ccccn1)Nc1cc(Cl)ccc1Cl,-1,7,1,-29,-1,-1,/
Cc1ccc(Cn2c(SCC(=O)NCCC(C)C)nc3c(sc4ncccc43)c2=O)cc1,/,/,-3,/,/,/,/
O=C(COc1ccc(F)cc1)Nc1nnc(S(=O)(=O)N2CCCC2)s1,0,-3,-25,-49,-3,5,/
COc1cc(C(=O)N2CCN(c3cccc(C)c3C)CC2)cc(OC)c1OC,0,-2,3,60*,20,30,74*
CCOc1cc(-c2nnc(NC(=O)c3ccc(Br)s3)o2)cc(OCC)c1OCC,/,/,-10,/,/,/,/
CN(C(=O)OC(C)(C)C)c1ccc(-c2nc3ccccc3s2)cc1,1,35,-5,90*,-8,17,88*
COc1ccccc1OCC#CCNC(=O)c1ccno1,/,/,-8,/,/,/,/
Cn1cccc1/C=C(/C#N)c1ccc(F)cc1,1,-2,43,80*,0,0,-20
O=C(Nc1nnc(-c2cccs2)s1)c1cccc(F)c1,0,-7,-1,74*,2,/,-44
O=C(Nc1nc(-c2ccccn2)cs1)c1cc2ccccc2o1,14,-11,20,-33,8,2,/
CCN(C[C@H]1N[C@@](Cc2ccccc2)(C(=O)OC)[C@H]2C(=O)N(Cc3ccccc3)C(=O)[C@@H]12)S(=O)(=O)c1ccc(C(F)(F)F)cc1,1,23,-2,86*,-2,/,-13
CCOc1ccc(-c2cc3c(SCc4ccc(C(=O)OC)o4)nccn3n2)cc1Cl,/,/,5,/,/,/,/
C=CCN=c1scc(-c2cccc(Cl)c2)n1/N=C/c1ccccn1,/,/,i,/,/,/,/
O=C(O)c1cccc(N2C(=O)CC(Nc3ccc(F)cc3)C2=O)c1 (stereo not given),/,/,-16,/,/,/,/
CCOC(=O)NC(=O)/C(C#N)=N/Nc1c(F)cccc1F,1,-1,/,61*,2,-10,30
O=[N+]([O-])c1nn(-c2ccc3c(c2)OCCO3)n(O)c1=Nc1ccccc1,0,-3,21,81*,-41,5,78*
CCOc1ccc(C(=O)O/N=C(\N)c2ccccn2)cc1,-7,-7,i,84*,-3,3,92*
Cn1nc(CN(C(=O)c2ccc3nsnc3c2)C2CCCC2)c2c1CCC2,/,/,-16,/,/,/,/
O=C1CN(C(=O)c2cccc(C(F)(F)F)c2)c2ccccc2N1,/,/,0,/,/,/,/
CC(C)(C)c1ccc(C(=O)NNC(=O)c2cccn(Cc3ccc(F)cc3)c2=O)cc1,/,/,1,/,/,/,/
Cc1csc(NC(=O)c2cn3ccccc3n2)n1,0,4,-11,76*,1,13,?
COc1ccc(-c2nc3ccccn3c2NCc2ccc3c(c2)OCO3)cc1,1,18,37,-32,-7,3,/
Cc1nccn1CCCNCc1c(C(=O)N2CCCCCCC2)nc2ccc(Cl)cn12,0,-2,-1,84*,-9,2,-13
CCN(CC)C1CCCCC1NS(=O)(=O)c1ccc(Cl)cc1 (stereo not given),0,-2,-10,80*,9,3,-8
CCN(CC)Cc1cc(C(C)(C)C)cc(N2CCOCC2)c1O,-2,1,2,73*,-8,/,4
N#CC1=C2N=C(N)c3ccccc3N2C2=C(C(=O)CCC2)C1c1cccc(Cl)c1 (stereo not given),1,-2,-3,70*,-5,-8,3
COc1ccc(/C=N/NC(=O)c2cc3c(OC)ccc(OC)c3[nH]2)cc1O,1,-32,/,60*,-6,35,78*
Cc1nn(C2CCS(=O)(=O)C2)c2nc(-c3cccs3)cc(C(=O)NCCCc3ccccc3)c12 (stereo not given),/,/,-14,/,/,/,/
CCN(CC)C(=O)CSc1nc2ccccc2c(=O)n1CCC(=O)N1CCN(c2ccccc2)CC1,-2,0,1,56*,-2,4,1
